Compounds with a hit are over-represented: about 5.5% of the library has one in this group of screens.
MBNL1 CUG block: qHTS Assay for Inhibitors of MBNL1-poly(CUG) RNA binding | Muscleblind-like protein 1 (Homo sapiens), Q9NR56 | AID 2675, 2010 | Potency, µM (highest dose often 57.5 µM), for the others: top-dose activity change, negative = inhibition, most hits filed as inhibitors | TR-FRET MBNL1-His/biotin-(CUG)12 binding, 665/545 ratio | hit rate 0.036% among 280,000; active = well fitted inhibition curve with a large enough effect in the signal ratio, with a control signal flat, not every such curve was filed as active; inconclusive = small, poorly fitted or top-dose-only effect, or effect the other way, or a change in a side signal; inactive = no such curve, though single readings can be large or run the other way; the % refers to the signal ratio; note: potency is the fitted concentration of half-maximal effect; % is set by controls: 0 for no effect and ±100 for the full control effect
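TR-FRET between His-tagged MBNL1 and biotin-(CUG)12 RNA, detected with Tb anti-His antibody (0.055 ng/ul) and streptavidin-XL665 (5 nM), 60 min at room temperature. Compounds titrated 92 nM to 58 uM; 665/545 nm ratio normalized to buffer and complex controls.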
RORgamma inh: qHTS for inhibitors of ROR gamma transcriptional activity. Potency, µM (series often up to 53.6 µM), inactives show at the top dose activity change, negative = inhibition, most hits filed as inhibitors. Drosophila S2 Gal4-RORgamma UAS-luciferase reporter, 20 h. Nuclear receptor ROR-gamma (Mus musculus), P51450. hit rate 5.4% among 310,000; note: potency is the fitted concentration of half-maximal effect; % is set by controls: 0 for no effect and ±100 for the full control effect; nearly all actives have a fitted effect of over 60% in size
Target sequence (P51450 whole entry, looked up, the tested form may be a part): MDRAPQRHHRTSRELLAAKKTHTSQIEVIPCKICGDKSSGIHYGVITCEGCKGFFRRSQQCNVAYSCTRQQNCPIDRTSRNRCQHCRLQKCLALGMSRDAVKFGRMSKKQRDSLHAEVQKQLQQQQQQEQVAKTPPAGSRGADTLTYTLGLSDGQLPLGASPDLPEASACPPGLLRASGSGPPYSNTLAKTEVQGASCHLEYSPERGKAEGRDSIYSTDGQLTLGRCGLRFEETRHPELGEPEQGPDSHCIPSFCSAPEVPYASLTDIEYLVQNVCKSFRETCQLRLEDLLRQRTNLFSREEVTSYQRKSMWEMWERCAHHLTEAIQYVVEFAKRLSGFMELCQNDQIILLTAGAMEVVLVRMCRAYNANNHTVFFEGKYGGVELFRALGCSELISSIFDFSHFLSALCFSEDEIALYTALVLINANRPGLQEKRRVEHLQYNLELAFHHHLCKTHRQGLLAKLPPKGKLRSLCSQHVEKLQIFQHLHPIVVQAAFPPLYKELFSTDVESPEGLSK
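A Gal4/UAS one-hybrid system in insect cells: metallothionein-promoter Gal4–ROR gamma fusion plus Photinus luciferase reporter. Copper sulfate 700 uM final, 20 hr ambient incubation, luminescent detection after 10 min with reagent.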
Gal4-VP16 FLuc: VP16 counterscreen qHTS for inhibitors of ROR gamma transcriptional activity; Potency, µM (highest dose often 53.6 µM), inactives show top-dose activity, negative = inhibition, actives largely listed as inhibitors; AID 2546, 2010; hit rate 3.5% among 310,000; Drosophila S2 Gal4-VP16 UAS-luciferase, luminescence, 20 h;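 note: Gal4-VP16 expression switched on by copper sulfate through the metallothionein promoter; potency is the fitted concentration of half-maximal effect; % is set by controls: 0 for no effect and ±100 for the full control effect; nearly all actives have a fitted effect of over 50% in size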
CBFb-RUNX1 inh: qHTS Assay for Compounds Blocking the Interaction Between CBF-beta and RUNX1 for the Treatment of Acute Myeloid Leukemia; Runt-related transcription factor 1 (Homo sapiens) + Core-binding factor subunit beta …; AlphaScreen CBFb-His/RUNX1-biotin binding, biochemical; Potency, µM (top dose mostly 59.8 µM), for the others: at the highest dose activity, negative = inhibition, hits mostly inhibitors; 230,000 tested, under 10 active; AID 1477, 2009; note: % of control where 0% means no effect
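Bead-based AlphaScreen assay; binding partners His-tagged CBF-beta and biotinylated RUNX1 at 30 nM each. Compound exposure 15 min after a 20-min protein preincubation; bead step 90 min; all steps at room temperature.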
Six1-Eya2 blk: qHTS Assay for Inhibitors of the Six1/Eya2 Interaction. Homeobox protein SIX1 (Homo sapiens) + Protein phosphatase EYA2 (Homo sapiens), …. AlphaScreen GST-Six1/His-Eya2 binding, biochemical; active compounds read low. activity change, % (test concentration not listed). hit rate 0.56% among 360,000; in the data active = activity change below about -65%; inconclusive = mostly about -30% to -63%; note: % is set by controls: 0 for no effect and ±100 for the full control effect
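Six1/Eya2 binding was read as AlphaScreen signal after compounds were pinned into GST-Six1 plus His-tagged Eya2 (5X stock 250/500 nM) in pH 8.0 Tris/NaCl/TCEP buffer, beads added, then incubated 1 h, 37 C, dark.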
CtBP-E1A blk: qHTS Assay for Inhibitors of the CtBP/E1A Interaction | CtBP / adenovirus E1A interaction (AlphaScreen) | AlphaScreen GST-E1A/His-CtBP binding, 1536-well; active compounds read low | activity change, % (no concentration beside the values) | hit rate 0.49% among 340,000; in the data active = activity change below about -65%; inconclusive = mostly about -30% to -63%; note: % is set by controls: 0 for no effect and ±100 for the full control effect
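Homogeneous bead-based format: GST-tagged E1A captured on glutathione donor beads, His-tagged CtBP on nickel acceptor beads; compounds precede bead addition by 2 h at 37 °C.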
* = called active by the depositor; [ ] = dose if it differs, or a comment. Unless noted, calls come from the whole dose curve; as a rule, active = well fitted curve in the direction sought with a large enough effect; inconclusive = small, poorly fitted or top-dose-only effect, or another doubt; inactive = no such curve, though single readings can be large; an effect the other way counts as inactive or inconclusive.

Results for CCn1c(SCC(=O)Nc2cc(S(=O)(=O)N3CCOCC3)ccc2OC)nnc1-c1ccncc1 ?
MBNL1 CUG block: -1%; RORgamma inh: -13%; Gal4-VP16 FLuc: 3%; CBFb-RUNX1 inh: -5%; Six1-Eya2 blk: 1

Results for CC(=O)Oc1ccc(N2C(=O)C3C4C=CC(CO)(O4)C3C2=O)cc1 (configuration not stated) ?
MBNL1 CUG block: -6%; RORgamma inh: 5µM*; Gal4-VP16 FLuc: inconclusive; CBFb-RUNX1 inh: 4%; Six1-Eya2 blk: -13; CtBP-E1A blk: 0

How did Cc1cc(F)c(F)c(C(=O)N2CCOCC2)c1Cl do in these assays?
MBNL1 CUG block: -7%; RORgamma inh: 13%; Gal4-VP16 FLuc: -6%; CBFb-RUNX1 inh: 2%; Six1-Eya2 blk: -92*; CtBP-E1A blk: 3

Results for Cc1cc(/C=N/O)c(C)n1-c1ccc(Br)cc1 ?
MBNL1 CUG block: -10%; RORgamma inh: inconclusive; Gal4-VP16 FLuc: -9%; CBFb-RUNX1 inh: -6%; Six1-Eya2 blk: -9; CtBP-E1A blk: 2

What do the screens show for `CC(C)CNC(=S)NNC(=O)c1ccc2c(c1)OCO2`?
MBNL1 CUG block: -4%; RORgamma inh: inconclusive; Gal4-VP16 FLuc: -4%; CBFb-RUNX1 inh: 1%; Six1-Eya2 blk: 1; CtBP-E1A blk: -21

Results for C[C@]12c3[nH]c4cc(-c5ccco5)ccc4c3CCN1C(=O)[C@@H](CC(=O)NCc1cccc(C(F)(F)F)c1)C[C@@H]2C(=O)N1CCCCC1 ?
Six1-Eya2 blk: -14; CtBP-E1A blk: -15

Results for Cc1onc(-c2ccccc2)c1C(=O)N/N=C/C=C/c1ccccc1 ?
MBNL1 CUG block: 7%; RORgamma inh: 2.2µM*; Gal4-VP16 FLuc: 3.2µM*; CBFb-RUNX1 inh: 8%; Six1-Eya2 blk: -6; CtBP-E1A blk: -3

How did COC(=O)/C=C1\S/C(=N/N=C/c2ccccc2)NC1=O do in these assays?
MBNL1 CUG block: -1%; RORgamma inh: inconclusive; Gal4-VP16 FLuc: inconclusive; CBFb-RUNX1 inh: 5%; Six1-Eya2 blk: -6; CtBP-E1A blk: -4

How did Cc1nnc(NC(=O)c2ccccc2-c2ccccc2C(=O)O)s1 do in these assays?
MBNL1 CUG block: -6%; RORgamma inh: 15%; Gal4-VP16 FLuc: -2%; CBFb-RUNX1 inh: -5%; Six1-Eya2 blk: 7; CtBP-E1A blk: -3

How did Cc1sc2ncnc(SCC(=O)c3ccc(O)cc3O)c2c1C do in these assays?
MBNL1 CUG block: 5%; RORgamma inh: 13µM*; Gal4-VP16 FLuc: inconclusive; CBFb-RUNX1 inh: 17%; Six1-Eya2 blk: -1; CtBP-E1A blk: 1

Results for O=C(NCc1ccccn1)/C(=N/O)c1ccccc1 ?
MBNL1 CUG block: -9%; RORgamma inh: 10µM*; Gal4-VP16 FLuc: -24%; CBFb-RUNX1 inh: -3%; Six1-Eya2 blk: -2; CtBP-E1A blk: 5

How did CC(=O)NCC(=O)NC1CCCc2c1cnn2-c1ccc(C(C)(C)C)cc1 (configuration not stated) do in these assays?
MBNL1 CUG block: -3%; RORgamma inh: inconclusive; Gal4-VP16 FLuc: -30%; Six1-Eya2 blk: 6; CtBP-E1A blk: 28

How did O=C(O)COc1ccccc1/C=N/NC(=O)c1cc(-c2ccc(Cl)cc2)nc2ccccc12 do in these assays?
MBNL1 CUG block: 2%; RORgamma inh: -10%; Gal4-VP16 FLuc: -3%; CBFb-RUNX1 inh: -14%; Six1-Eya2 blk: -80*; CtBP-E1A blk: -81*

What do the screens show for `C=C(C)CNC(=S)N/N=C(\C)c1ccc(OC)cc1`?
MBNL1 CUG block: -12%; RORgamma inh: 2.2µM*; Gal4-VP16 FLuc: 5µM*; CBFb-RUNX1 inh: -8%; Six1-Eya2 blk: -10; CtBP-E1A blk: -28

Results for Oc1ccc(/C=N/Nc2ccccc2)cc1 ?
MBNL1 CUG block: 0%; RORgamma inh: 1%; Gal4-VP16 FLuc: -3%; CBFb-RUNX1 inh: -1%; Six1-Eya2 blk: -5; CtBP-E1A blk: 8

Results for O=C(CCCCCn1c(=S)[nH]c2ccc(N3CCOCC3)cc2c1=O)NCc1ccccc1 ?
MBNL1 CUG block: -2%; RORgamma inh: -26%; Gal4-VP16 FLuc: inconclusive; CBFb-RUNX1 inh: 22%; Six1-Eya2 blk: 0; CtBP-E1A blk: 5

How did CC1CCN(C(=O)c2cc(S(=O)(=O)N3CCOCC3)ccc2N2CCCC2)CC1 do in these assays?
Six1-Eya2 blk: 18

Results for CCCc1c(C(=O)N/N=C/c2ccc(C)s2)nnn1-c1nonc1N ?
MBNL1 CUG block: -4%; RORgamma inh: 1µM*; Gal4-VP16 FLuc: 2.8µM*; Six1-Eya2 blk: 4; CtBP-E1A blk: 2

How did CC(=O)N1CCc2cc(S(=O)(=O)N3CCc4ccccc43)ccc21 do in these assays?
MBNL1 CUG block: -5%; RORgamma inh: inconclusive; Gal4-VP16 FLuc: 13µM*; Six1-Eya2 blk: -4; CtBP-E1A blk: 9

Results for COc1ccc(/C=N/NC(=O)c2cccc([N+](=O)[O-])c2)cc1OS(=O)(=O)c1ccc(C)cc1 ?
MBNL1 CUG block: -3%; RORgamma inh: 4µM*; Gal4-VP16 FLuc: inconclusive; CBFb-RUNX1 inh: 3%; Six1-Eya2 blk: -13; CtBP-E1A blk: -18

What do the screens show for `Cc1nn(C(=O)c2ccco2)c(C)c1Br`?
MBNL1 CUG block: 3%; RORgamma inh: 10%; Gal4-VP16 FLuc: -1%; CBFb-RUNX1 inh: 1%; Six1-Eya2 blk: 6; CtBP-E1A blk: 2

How did C[C@H](NC(=O)c1nc[nH]c1C(=O)N[C@@H](Cc1ccccc1)C(=O)OC(C)(C)C)C(=O)OCc1ccccc1 do in these assays?
MBNL1 CUG block: 3%; RORgamma inh: 7.9µM*; Gal4-VP16 FLuc: inconclusive; Six1-Eya2 blk: -4

Results for Cc1nnc2sc(SCC(=O)Nc3ccc(Cl)cc3)nn2c1=O ?
MBNL1 CUG block: 12%; RORgamma inh: -19%; Gal4-VP16 FLuc: -12%; CBFb-RUNX1 inh: inconclusive; Six1-Eya2 blk: inconclusive; CtBP-E1A blk: -88*

How did COCCn1c(SCC(=O)Nc2ccc(OC)c(S(N)(=O)=O)c2)nc2ccccc2c1=O do in these assays?
Six1-Eya2 blk: 5; CtBP-E1A blk: 7

How did Nc1c(S(=O)(=O)O)cc(NC(=O)c2ccccc2)c2c1C(=O)c1ccccc1C2=O do in these assays?
MBNL1 CUG block: inconclusive; RORgamma inh: -5%; Gal4-VP16 FLuc: -13%; Six1-Eya2 blk: -71*

What do the screens show for `Cc1cnc(CNc2ncncc2-c2cccnc2)cn1`?
RORgamma inh: 0%; Gal4-VP16 FLuc: -17%

How did CCCSc1ccc2nc(-c3ccccc3)cn2c1 do in these assays?
MBNL1 CUG block: 22%; RORgamma inh: 2.2µM*; Gal4-VP16 FLuc: 6.3µM*; CBFb-RUNX1 inh: 2%; Six1-Eya2 blk: 8; CtBP-E1A blk: 14
